# Bioassay records as filed in PubChem BioAssay.
# In the library only some 6.2% were active in any assay of this set; here they are far more common.
# HT1080 IDH1KD tx: kills HT-1080 cells with IDH1 knockdown; HT-1080 IDH1 knockdown viability, ATP luminescence, 48 h; Potency, µM (doses to about 46.1 µM), inactives show top-dose activity, negative = toxicity, hits mostly cytotoxic; actives 2% (n = 360,000); AID 686971;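 note: 0% = DMSO wells and -100% = cell-free medium wells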
#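 In this qHTS, HT-1080 cells depleted of IDH1 are exposed for 48 h at 37 °C to compound titrations. Toxicity is scored from CellTiter-Glo luminescence, with DMSO as full viability and medium alone as none.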
# HT1080-NT tox: kills 2HG-producing HT-1080-NT fibrosarcoma cells; HT-1080-NT fibrosarcoma viability, CellTiter-Glo ATP luminescence, 48 h; Potency, µM (highest dose often 46.1 µM), inactives show at the highest dose activity, negative = less viability, most hits filed as cytotoxic; actives 1.6% (n = 360,000); AID 686970;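 note: NT is the 2HG producing partner of a matched IDH1 knockdown line; 0% = DMSO-treated cells and -100% = media-only wells without cells; nearly all actives have a fitted effect of over 55% in size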
#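 Compounds were tested in concentration-response format on HT-1080-NT cells for 48 hours at 37 degrees C. Cell viability came from CellTiter-Glo luminescence; curves were classified by r2, response magnitude and activity.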
# KB-3-1 cytotox: KB-3-1 parental cell cytotoxicity. KB-3-1 viability, CellTiter-Glo ATP luminescence, 72 h. Potency, µM (doses to about 46.1 µM), most hits filed as cytotoxic. actives 1.4% (n = 400,000); note: % is set by controls: 0 for no effect and ±100 for the full control effect; nearly all actives have a fitted effect of over 60% in size
#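 Parental KB-3-1 adenocarcinoma cells in phenol-red-free DMEM with 10% FBS were pin-treated with compounds at several concentrations, incubated 72 h at 37 °C, and viability read by CellTiter-Glo luminescence; concentration-effect curves were fitted after normalization.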
# ATXN2 expr inh: inhibitors of ATXN2 expression | HEK-293 ATXN2-luciferase reporter, luminescence, 24 h | Potency, µM (doses to about 57 µM), without a hit: at the highest dose activity change, negative = inhibition, most hits filed as inhibitors | actives 0.72% (n = 360,000); note: % is set by controls: 0 for no effect and ±100 for the full control effect; nearly all actives have a fitted effect of over 55% in size
#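 ATXN2-luciferase reporter cells (luciferase flanked by upstream and downstream ATXN2 gene portions) were treated 24 h at 37 °C with compounds at up to 57 uM. SteadyGlo luminescence gave expression; GF-AFC fluorescence gave viability.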
# S2 tox: viability counter-screen for ATXN expression inhibitors. S2 cells (HEK-293 line with an ATXN2-luciferase reporter) viability, CellTiter-Fluor protease fluorescence, 24 h. actives 0.49% (n = 400,000). Potency, µM (titrated, usually from 56.7 µM), usual class: cytotoxic; note: nearly all actives have a fitted effect of over 40% in size
# KB-V1 cytotox: KB-V1 MDR subline cytotoxicity; Potency, µM (highest dose often 46.1 µM), most hits filed as cytotoxic; actives 3.4% (n = 400,000); KB-V1 MDR cells viability, CellTiter-Glo, 72 h; note: % is set by controls: 0 for no effect and ±100 for the full control effect; nearly all actives have a fitted effect of over 60% in size
#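 Readout: CellTiter-Glo luminescence, 10 min after addition. Cells: KB-V1 MDR subline, 72 h at 37 degrees C with compound. Analysis: corrected, normalized data fitted to concentration-effect curves.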
# Starred values were filed as active, the others as inactive; i = inactive; u = inconclusive; x = not tested or not shown; ! = not confirmed by another sample; [ ] = another dose, or the depositor's remark. Calls come from the whole dose curve; as a rule, active = well fitted curve in the direction sought with a large enough effect; inconclusive = small, poorly fitted or top-dose-only effect, or another doubt; inactive = no such curve, though single readings can be large; an effect the other way counts as inactive or inconclusive. Potency is the fitted concentration of half-maximal effect.
SMILES,HT1080 IDH1KD tx,HT1080-NT tox,KB-3-1 cytotox,ATXN2 expr inh,S2 tox,KB-V1 cytotox
CCOC(=O)c1cnc2cc(C(F)(F)F)ccc2c1N1CCN(c2cccc(Cl)c2)CC1,x,x,i,-7%,i,i
O=C(Nc1ncc(Cc2ccccc2Cl)s1)c1ccc(-c2cccc([N+](=O)[O-])c2)o1,-6%,-12%,i,x,i,i
N=C(N)SCc1ccc(Cl)c2ccccc12,-9%,-14%,i,-11%,u,23µM*
CSc1ccc(Cn2c(C)c(C(=O)NCc3ccc(Cl)c(Cl)c3)sc2=O)cc1,-14%,-25%,15µM*,-28%,i,16µM*
Cc1cc(C)c2c(N)c3ccccc3nc2n1,u,u,i,u,x,u
Cc1cc(C)cc(C(=O)OCC(=O)Nc2cccc(S(=O)(=O)NC3=NCCCCC3)c2)c1,-8%,0%,u,-3%,i,16µM*
CCOC(=O)c1cnc2c(C)c(Cl)ccc2c1N1CCN(CC)CC1,15µM*,15µM*,i,-14%,i,i
CCCCC(=O)NC(=S)Nc1ccccc1N1CCCCC1,9%,9%,i,6%,i,i
Cc1cc(Cl)ccc1NC(=S)N1CCN(Cc2ccccc2)CC1,18%,8%,i,-1%,i,23µM*
COc1ccc(C(C(=O)NC(C)(C)C)n2c(=O)c(-c3cc4ccccc4[nH]3)nc3ccccc32)cc1 (configuration not stated),u,-25%,u,x,x,u
CC(=O)C1=C(O)C(=O)N(c2ccccn2)C1c1cccc(F)c1 (configuration not stated),-1%,-1%,i,14%,i,i
CCOc1ccc(Cn2nnc(C(=O)Nc3cccc(SC)c3)c2N)cc1,x,x,i,13%,i,i
CCCCC[C@H]1CN(Cc2ccccc2)C(=O)[C@@H]1CC(=O)NCc1ccc(OC)cc1,8%,3%,u,-15%,i,18µM*!
CCOC(=O)c1c(C)[nH]c(C)c1C(=O)CSc1nc2ccccc2c(=O)n1-c1ccc(CC)cc1,-19%,-19%,23µM*,u,i,7.3µM*
Oc1c(CN2CCCCC2)cc(Br)c2cccnc12,u,u,13µM*,4µM*,3.5µM*,u
Cc1ccc(-c2nc3scc(CCNC(=O)Cc4ccc(Cl)cc4)n3n2)cc1,x,x,i,-31%,u,i
NS(=O)(=O)c1cc(C(=O)NN2C[C@H]3[C@H]4CCC(C4)[C@H]3C2)ccc1Cl,x,x,x,1%,i,x
CCOc1cccc2sc(N(CCCN(C)C)C(=O)c3ccc(C(=O)c4ccccc4)cc3)nc12,u,26µM*,i,u,u,i
COc1cc(NC(=O)c2cc(-c3ccc4c(c3)OCO4)on2)cc(OC)c1OC,5.8µM*,8.2µM*,i,-15%,i,u
COc1cccc(/C=N/NC(=O)CSc2nnc(C)n2-c2ccccc2)c1O,13µM*,u,u,u,u,i
Cc1ccc(S(=O)(=O)c2cc3c(=O)n4ccccc4nc3n(Cc3ccco3)c2=N)cc1,u,u,i,-7%,x,8.2µM*
O=C(N[C@@H](Cc1ccccc1)C(=O)N[C@@H](Cc1ccccc1)C(=O)O)OCc1ccccc1,16%,0%,i,1%,i,i
COC(=O)c1ccc2nc(-c3ccco3)c(Cc3ccc(C)cc3)n2c1,u,u,i,15%,i,i
Cc1cccc(NC2=NC(C)(C)N=C(N)N2)c1,0.16µM*,0.33µM*,1.6µM*,-10%[11.3 µM],i,i
COc1ccc(/C=N/NC(=O)c2nc(-c3ccccc3)cc(-c3ccccc3)n2)cc1O,u,u,u,1%,i,16µM*
SMILES,HT1080 IDH1KD tx,HT1080-NT tox,KB-3-1 cytotox,ATXN2 expr inh,S2 tox,KB-V1 cytotox
CCN1CCC(N(Cc2ccc3c(c2)OCO3)C(=O)Nc2cc(Cl)ccc2C(=O)OC)CC1,x,x,16µM*,25µM*,16µM*,u
COc1ccc(C(=O)CC(=O)Nc2ccc([N+](=O)[O-])cc2)cc1,u,u,i,u,u,i
O=S1(=O)N=C(Oc2cccc(-c3ccccc3)c2)c2ccccc21,x,x,i,x,x,i
CCOC(=O)Nc1ccc(NCc2ccc(F)cc2)nc1N,u,u,i,5%,i,i
Cc1n[nH]c(C)c1CCOc1ccc(C(C)C)cc1,-12%,-4%,u,-8%,i,i
CCc1nc2ccc(C(=O)Nc3ccc4c(c3)OCC(=O)N4)cn2c1N(CC)CCOC,13%,3%,u,11%,i,i
Cc1cc(C)c(S(=O)(=O)Nc2cc(SCC(=O)O)c(O)c3ccccc23)cc1C,21µM*,-19%,u,u,x,u
NC(=S)n1[nH]c(-c2ccc([N+](=O)[O-])cc2)c(N=Nc2cccc(Cl)c2)c1=O,u,u,21µM*,u,u,u
CCOC(=O)c1cc(-c2ccc(F)cc2)n(CC(=O)NCc2ccc(OC)cc2)c1C,x,x,i,x,x,i
CCCNS(=O)(=O)Nc1ncnc(OCCOc2ncc(Br)cn2)c1-c1ccc(Br)cc1,x,x,x,16%,x,x
O=C(/C=C\c1ccco1)Oc1cccc2cccnc12,15µM*,u,u,x,i,i
CCc1nc2ccc(C(=O)Nc3cccc(NS(C)(=O)=O)c3)cn2c1N(CC)Cc1cccc(Br)c1,u,23µM*,u,28µM*,u,u
O=C(Nc1nnc(CSCc2ccc(F)cc2)s1)c1cccc([N+](=O)[O-])c1,0%,2%,u,-9%,i,4.6µM*
CC(C)CCOc1cccc(OCC(=O)Nc2ccncc2)c1,u,u,u,-26%,i,2.9µM*
O=C(CSc1cccc2cccnc12)N1CCCC1,1%,7.3µM*,7.3µM*,u,u,i
Cc1ccc(-c2noc(CSc3nnc(Cc4ccccc4)n3-c3ccc(Cl)cc3)n2)cc1,u,u,u,2%,i,18µM*
C=C(C)CSc1cc(C)nc2c(-c3ccccc3)c(C)nn12,-26%,u,u,x,i,6.5µM*
